Laboratory results as given in PubChem BioAssay AID686979 (National Center for Advancing Translational Sciences (NCATS), 2013).
Out of some 420,000 compounds screened, about 50,000 (12%) were called active. About 26% were inconclusive and are not listed. Calls follow the shape of the dose curve; as a rule, active = well fitted inhibition curve with a large enough effect; inconclusive = small, poorly fitted or top-dose-only effect; inactive = flat fitted curve, though single readings scatter. Many of the other results were omitted from the sample, so actives are more common in it than they were.

assay: qHTS for Inhibitors of human tyrosyl-DNA phosphodiesterase 1 (TDP1): qHTS in cells in presence of CPT; details: chicken DT40 Tdp1-/-;hTDP1 cells + 20 nM CPT, ATP luminescence, 48 h; series mostly up to 46.2 µM; activity change, negative = growth inhibition: at the top concentration; also: nearly all actives have a fitted effect of over 55% in size
How it was run: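 Chicken DT40 Tdp1-/- cells stably complemented with human TDP1 were seeded at 400 cells/well in medium containing 20 nM camptothecin, exposed to pin-transferred compounds, and grown at 37 °C for at least 48 hr. Viability was read as ATP luminescence.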
% is scaled to controls: 0 for no effect and ±100 for the full control effect; potency is read from the fitted curve at half-maximal effect.

Structure (SMILES)	activity change, negative = growth inhibition	Potency
Cc1nn(C)c(C)c1S(=O)(=O)N1CCC(CO)(Cc2ccc(Cl)cc2)CC1	-0.289% (inactive)	–
CN(C)c1ccc(CNC(=O)CN2C(=O)COc3ccc(S(=O)(=O)N4CCCC4)cc32)cc1	0.598% (inactive)	–
NS(=O)(=O)c1ccc(CCNC(=O)c2ccc([N+](=O)[O-])cc2[N+](=O)[O-])cc1	-18.8% (inactive)	–
O=C(CCc1ccccc1)NCc1cccnc1	3.47% (inactive)	–
CCn1cc(C(=O)NC2CCCCCC2)c(=O)c2cc(S(=O)(=O)N3CCCCC3)ccc21	–	29.1 µM (active)
O=C(CCN1C(=O)c2ccncc2C1=O)Nc1cc(F)ccc1F	-2.86% (inactive)	–
CC1CCCCN1C(=O)Cn1c(=O)oc2cc(S(=O)(=O)N3CCCCC3)ccc21 (centres undefined)	-9.54% (inactive)	–
COc1cc2c(=O)n(C)c3ccccc3c2cc1OC	–	13 µM (active)
COc1ccc(NC(=O)NNC(=O)COc2cc(C)c(Cl)c(C)c2)c(OC)c1	-9.26% (inactive)	–
COc1ccc(C(=O)OCC(=O)NCC2CCCCC2)cc1S(=O)(=O)N1CCCc2ccccc21	-2% (inactive)	–
COc1ccc(C)cc1S(=O)(=O)N(CC(=O)Nc1cccc([N+](=O)[O-])c1)c1ccc(C)cc1	–	18.4 µM (active)
COc1ccc(NC(=S)N2CCCC(CO)C2)c(OC)c1 (centres undefined)	-6.69% (inactive)	–
CCCC(=O)N1CCC1(C)C(=O)NS(=O)(=O)c1ccc(Cl)cc1 (centres undefined)	-13% (inactive)	–
O=C(Nc1ccccc1)Oc1cccc2cccnc12	–	0.651 µM (active)
CCOc1ccc(-n2cnnn2)cc1S(=O)(=O)N1CCC(C)CC1C (centres undefined)	-5.89% (inactive)	–
CCn1cc(C(=O)NCCC(=O)NCCO)c(=O)c2cc3c(cc21)OCO3	4.51% (inactive)	–
COCCCNC(=O)CCc1nc2cccnc2n1Cc1ccc(OC)cc1	-3.73% (inactive)	–
Cc1cc(C(=O)NC2CCN(Cc3ccccc3)CC2)n[nH]1	1.51% (inactive)	–
O=C(NCCN1CCOCC1)c1cc(-c2cccs2)nc2ccccc12	-6.74% (inactive)	–
O=S(=O)(NCCc1ccc(F)cc1)c1cccc2cccnc12	-15.1% (inactive)	–
COc1ccc(CN2CCC3(CCC(CNC(=O)c4ccco4)O3)CC2)cc1OC (centres undefined)	-1.91% [at 9.04 µM] (inactive)	–
COc1ccc(-c2cc(C(F)(F)F)n3nc(-c4ccccc4)cc3n2)cc1OC	–	10.3 µM (active)
O=C(OCc1cc(Cl)ccc1OC(F)F)c1cccnc1	6.56% (inactive)	–
O=C(COC(=O)C1(c2ccc(F)cc2)CCCC1)N1CCNC1=O	-1.2% (inactive)	–
Cc1c(C#N)c(NC(=O)c2ccccc2)n(Cc2ccccc2)c1C	-20.1% (inactive)	–
Cc1cc(C)c2c(NC(=O)C3CC3)nn(C)c2n1	-6.29% (inactive)	–

Structure (SMILES)	activity change, negative = growth inhibition	Potency
COc1ccccc1OCCNC(=O)C(CCSC)NC(=O)COc1ccccc1 (centres undefined)	-15.4% (inactive)	–
O=C(Nc1cccc(C(=O)NC2CC2)c1)c1ccc(F)c(S(=O)(=O)N2CCOCC2)c1	-23.2% (inactive)	–
CC1=C(C(=O)OCc2ccccc2)C(c2ccc(C(F)(F)F)cc2)NC(=O)N1CCCCCC(=O)O (centres undefined)	-2.79% (inactive)	–
O=C(c1cc(C2CCCCN2S(=O)(=O)c2ccccc2)on1)N1CCOCC1 (centres undefined)	-14.5% (inactive)	–
O=C(CN1C(=O)S/C(=C\c2ccccc2F)C1=O)NCCCn1ccnc1	-17.7% (inactive)	–
Cc1ccc(CN2COc3cc(C)c4c(oc(=O)c5ccccc54)c3C2)cc1	-24% (inactive)	–
COCCn1c(=S)[nH]c2cc(C(=O)NCCc3ccc(OC)c(OC)c3)ccc2c1=O	-21.7% (inactive)	–
Cc1ccc(/C=N/NC(=S)NC2CCCCC2)o1	–	14.6 µM (active)
CC(C)(C)NC(=O)Cn1c(SCC(=O)Nc2nccs2)nc2ccccc21	-11.2% (inactive)	–
Cc1cc(C)nc(N/N=C/c2ccncc2)n1	10.1% (inactive)	–
CC(=O)Nc1cccc(C(=O)OCC(=O)Nc2nnc(-c3ccccc3)o2)c1	-1.76% (inactive)	–
COc1cccc(NC(=O)CSc2nnc(-c3cccnc3)o2)c1	-1.45% (inactive)	–
COc1ccc2[nH]c3c(c2c1)CCN1C(=O)C(CC(=O)NCCc2ccccn2)C[C@H](C(=O)N2CCOCC2)[C@@]31C (some centres undefined)	-0.962% (inactive)	–
O=C(Nc1nnc(-c2ccc(Cl)cc2)o1)c1ccccc1Br	–	23.1 µM (active)
CCOC(=O)C1CCCN(C(=O)c2ccc(-n3ccc4ccccc43)s2)C1 (centres undefined)	–	18.4 µM (active)
O=S(=O)(NCCCN1CCOCC1)c1ccc(F)c(Cl)c1	-21.1% (inactive)	–
Cc1cccc(C(=O)OCC(=O)Nc2ccc(F)cc2)c1	-20.9% (inactive)	–
CCOC(=O)CSc1nnc(NC(=O)C2CC(=O)N(c3ccc(F)cc3)C2)s1 (centres undefined)	-2.28% (inactive)	–
COC(=O)c1sccc1NC(=O)CCC1CCCC1	-28% (inactive)	–
CC1(C)O[C@@H]2[C@H](O1)[C@@H](CO)O[C@H]2n1c(N2CCCCC2)nc2c(N)ncnc21	3.84% (inactive)	–
O=C1CN(C(=O)c2cc(F)cc(F)c2)c2ccccc2N1	-8.35% (inactive)	–
COCCSc1nnc(NC(=O)CCS(=O)(=O)Cc2ccccc2)s1	-26.5% (inactive)	–
COc1ccc(NC(=O)CN(C)C(=O)CC2CCCCC2)cc1	1.32% (inactive)	–
Nc1c(-c2cccc(Cl)c2)cnn1-c1cccc([N+](=O)[O-])c1	-19.7% (inactive)	–
COc1ccc(Cn2c(=S)[nH]c3cc(C(=O)NCCCN4CCOCC4)ccc3c2=O)cc1	-15.5% (inactive)	–
COc1ccc(CCC(=O)N2CCN(S(=O)(=O)c3ccc(OC)cc3)CC2)cc1	-25.9% (inactive)	–

Structure (SMILES)	activity change, negative = growth inhibition	Potency
Cc1cccc(NC(=S)NCCc2ccc(Cl)cc2)c1C	–	18.4 µM (active)
Nc1cccnc1Sc1ccccc1	17.3% (inactive)	–
Cc1ccc(C(=O)NNC(=O)c2ccc3c(c2)OCCO3)cc1	0.534% (inactive)	–
COc1cc2c(cc1OC)CN(CC(=O)Nc1ccc(F)cc1)CC2	0.106% (inactive)	–
COc1cc(C(C(=O)NC2CCCC2)N(C(=O)c2ccco2)c2ccccc2C(C)=O)cc(OC)c1OC (centres undefined)	-1.96% (inactive)	–
Clc1cccc[n+]1CCCC[n+]1ccccc1Cl	-12.7% (inactive)	–
Cc1[nH]c(C)c(S(=O)(=O)N2CCN(c3cccc(C(F)(F)F)c3)CC2)c1C(=O)N1CCCC1	–	18.4 µM (active)
COc1ccccc1C(=O)NC(=S)NC12CC3CC(CC(C3)C1)C2	-23% (inactive)	–
CC1CCCC(C)N1C(=O)COC(=O)COc1ccccc1C#N (centres undefined)	10% (inactive)	–
O=[N+]([O-])c1ccc(NC(=S)N2CCN(c3ccccn3)CC2)cc1	–	16.4 µM (active)
O=C(c1ccc(Cl)cc1)n1nc(-c2cccnc2)nc1NCc1ccc(F)cc1	-17.8% (inactive)	–
O=C1c2ccccc2C(c2nc3ccccc3[nH]2)N1c1ccccc1 (centres undefined)	24.2% (inactive)	–
CCOC(=O)c1cnc(SCC(=O)NCc2ccco2)nc1N	-2.75% (inactive)	–
CN(CC(=O)Nc1ccccc1C(F)(F)F)C(=O)Cc1ccccc1F	-12.4% (inactive)	–
CN(C)CCCNC(=S)NCc1ccc(Cl)cc1	-11.7% (inactive)	–
Cc1ccc(-n2c(SCC(=O)Nc3ncc(Cl)cc3Cl)nc3ccccc32)cc1	–	14.6 µM (active)
Oc1ccc2ccccc2c1N=Nc1nccs1	–	1.16 µM (active)
CC1=C(C(=O)N2CCOCC2)CC(CC(=O)NCCN2CCOCC2)C(=O)N1CCC1=CCCCC1 (centres undefined)	-24.6% (inactive)	–
CN=C1C=C/C(=N/N=c2\ccn(O)cc2C)C=C1C	2.23% (inactive)	–
COCCN1C(=O)C(=O)/C(=C(/O)c2ccc(S(=O)(=O)N3CCCCC3)cc2)C1c1ccc(OC)c(OC)c1 (centres undefined)	5.68% (inactive)	–
COc1ccc(CCNC(=O)c2cc3cccc4c3n2CC(C)S4)c(OC)c1OC (centres undefined)	–	20.6 µM (active)
COC(=O)[C@@]12C[C@@H](CC(=O)N3CCC(c4ccccc4)CC3)C(=O)N(Cc3ccccc3)C1=CCC(C)(C)C2	–	18.4 µM (active)
Cc1nc2ccccc2n1CC(O)c1ccccc1 (centres undefined)	6.8% (inactive)	–
CNC1(c2nnnn2-c2c(C)cccc2C)CCOC(C)(C)C1 (centres undefined)	-0.779% (inactive)	–
O=C(COC(=O)Cn1[nH]c(=O)c2ccccc2c1=O)Nc1ncc(Cl)cc1Cl	-1.54% (inactive)	–
CCN(CC)S(=O)(=O)c1ccc(N2CCOCC2)c(NC(=O)c2ccc(=O)n(C)n2)c1	-10.4% (inactive)	–

Structure (SMILES)	activity change, negative = growth inhibition	Potency
COc1ccc(Cl)cc1C=CC=NNC(=O)c1ccncc1	-28.1% (inactive)	–
CCCCCC(=O)Nc1ccc(C(=O)N/N=C/c2ccc([N+](=O)[O-])cc2)cc1	2.57% (inactive)	–
COc1ccc(NC(=O)CN2C(=O)CSC2=O)cc1	4.96% (inactive)	–
COC(=O)c1cccc(C(=O)N2CCCC(Nc3ccc4c(c3)OCCO4)C2)c1 (centres undefined)	-15.5% (inactive)	–
COc1ccccc1OCCC(=O)OCC(=O)NCc1ccccc1	-3.12% (inactive)	–
CCCCCNC(=O)c1cccnc1SCC(=O)Nc1ccccc1OC	-16.8% (inactive)	–
CCOC(=O)N1CCN(C(c2ccnc3ccccc23)c2nnnn2-c2c(C)cccc2C)CC1 (centres undefined)	-13.3% (inactive)	–
COc1cc(C(=O)N/C(=C\c2cn(C)c3ccccc23)C(=O)N2CCOCC2)cc(OC)c1OC	12.5% (inactive)	–
CCCCOc1ccc(N(CC(=O)NC(C)C)C(=O)CCC(=O)Nc2ccccn2)cc1	10.3% (inactive)	–
CC1CC(C)CN(CCC(=O)Nc2ccc3c(c2)CCC3)C1 (centres undefined)	-21.1% (inactive)	–
O=C(COC(=O)CNC(=O)C1CCCCC1)NCc1ccccc1	15.2% (inactive)	–
O=C(NCCc1ccccc1)C(=O)NCC(c1ccco1)S(=O)(=O)c1ccccc1 (centres undefined)	-27.8% (inactive)	–
COc1ccc(N=Nc2ccc(O)c(P(=O)(c3ccccc3)c3ccccc3)c2)cc1	-16.4% (inactive)	–
Cc1ccc(-c2noc(CSc3nnc(-c4ccncc4)n3-c3ccc(F)cc3)n2)cc1	–	11.6 µM (active)
Cc1ccc(-c2n[nH]c(=S)n2/N=C/c2cc3c(cc2[N+](=O)[O-])OCO3)cc1	-1.27% (inactive)	–
N#Cc1c(NC(=O)C2CCCO2)sc2c1CCCCC2 (centres undefined)	-15.2% (inactive)	–
O=C(c1ccc(F)c(S(=O)(=O)N2CCOCC2)c1)N(CCc1ccccc1)Cc1ccccc1	–	14.6 µM (active)
CC(C)(C)N1CC(c2nc3ccccc3n2Cc2ccc(F)cc2)CC1=O (centres undefined)	-19.6% (inactive)	–
C=CCn1c(CSc2nc3ccccc3s2)nnc1SCC(=O)NCc1ccco1	3.96% (inactive)	–
O=C(C[C@H]1CC[C@H]2[C@@H](COC[C@H](O)CN2C(=O)c2ccccn2)O1)N1CCN(c2ccccc2)CC1	-15.1% (inactive)	–
COc1ccccc1N1CCN(C(=O)c2cc(=O)c3cc(C)ccc3o2)CC1	–	14.6 µM (active)
Cc1ccc(S(=O)(=O)NC[C@H]2O[C@@H](n3cnc4c(N)ncnc43)[C@H](O)[C@@H]2O)s1	0.238% (inactive)	–
CN1CCN(C(CNC(=O)c2ccccc2F)c2ccc3c(c2)OCO3)CC1 (centres undefined)	6.41% (inactive)	–
CN(C)C1CN(Cc2cn(Cc3ccccc3)nn2)S(=O)(=O)C1 (centres undefined)	-11.9% (inactive)	–
Cc1cc(NC(=O)COC(=O)/C=C/c2ccc(C)o2)no1	-3.15% (inactive)	–
Cc1cc(F)ccc1N1CCC(N2CCN(C)C(CCO)C2)CC1 (centres undefined)	-17.2% (inactive)	–
